The term inhibition denotes the change of the read-out against control, counted positive when it falls.

A short description of experiment [1]: antimalarial activity against Dd2 strain (AID 2302;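 active = growth inhibition above 50% at the single 2 µM test dose, taken to imply half-maximal potency below 2 µM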;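 also: 0% = DMSO untreated growth and 100% = chloroquine plus artemisinin killed control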). As to conditions: P. falciparum Dd2 in RBCs, LDH growth readout, 72 h; at 2 µM; hits give high values.
Experiment [2] in a line: human hepatoma cell viability loss – ATP luminescence, cytotoxicity control for P. falciparum antimalarial project, primary screen (AID 2303;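 active = inhibition above 50%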;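 also: 0% = DMSO wells and 100% = digitonin-killed cells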). As to conditions: HepG2 viability, 24-48 h, at 10 µM, hits give high values.
Experiment [3] concerns the target L-lactate dehydrogenase (Plasmodium falciparum (isolate CDC / Honduras)) (UniProt Q27743). Put plainly: PfLDH activity inhibition – cell lysate, 3D7 strain, counter-screen for P. falciparum growth inhibition project (AID 2304).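 Also: 0% = vehicle and 100% = reference inhibitor.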 As to conditions: P. falciparum 3D7 crude extract, LDH APAD/NBT absorbance; at 2 µM; hits give high values.
A short description of experiment [4]: inhibition of 3D7 malaria parasite growth – strain 3D7 (AID 2306).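 Also: 0% = DMSO wells and 100% = chloroquine plus artemisinin control wells.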 The following applies: P. falciparum 3D7 erythrocytic growth, LDH absorbance, 72 h; at 2 µM; hits give high values.
Experiment [5] deals with Calcium-dependent protein kinase 1 (Plasmodium falciparum (isolate 3D7)) (UniProt P62344). Put plainly: PfCDPK1 kinase inhibitors, biochemical, TCAMS library (AID 1159585; cut-off not given, nearly all actives have IC50 up to about 0.98 µM;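 also: inhibitors leave more ATP so luminescence rises with inhibition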). The following applies: recombinant PfCDPK1, Kinase-Glo ATP depletion luminescence. (In general: In Kinase-Glo more light means more ATP remaining.)
Sequence of Calcium-dependent protein kinase 1 (Plasmodium falciparum (isolate 3D7)) (P62344 whole entry, looked up): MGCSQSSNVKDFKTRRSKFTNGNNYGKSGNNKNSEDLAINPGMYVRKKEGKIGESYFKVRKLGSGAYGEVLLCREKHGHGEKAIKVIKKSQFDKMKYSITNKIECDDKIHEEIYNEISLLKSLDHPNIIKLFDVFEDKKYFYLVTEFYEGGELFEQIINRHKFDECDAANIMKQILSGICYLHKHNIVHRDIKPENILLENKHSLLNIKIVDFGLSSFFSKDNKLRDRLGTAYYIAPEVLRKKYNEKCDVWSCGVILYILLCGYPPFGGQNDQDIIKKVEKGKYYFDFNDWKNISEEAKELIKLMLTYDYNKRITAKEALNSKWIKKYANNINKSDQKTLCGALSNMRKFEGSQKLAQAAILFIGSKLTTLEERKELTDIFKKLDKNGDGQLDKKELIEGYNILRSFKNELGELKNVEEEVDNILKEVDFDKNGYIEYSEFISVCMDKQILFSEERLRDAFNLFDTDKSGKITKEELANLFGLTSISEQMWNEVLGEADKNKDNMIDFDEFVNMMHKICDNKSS
Experiment [6] has as its target Plasmodium falciparum protein kinase 6 (PK6, PF3D7_1337100) (UniProt Q8IDW1). Put plainly: PfPK6 kinase inhibitors, biochemical, TCAMS library (AID 1159586). As to conditions: recombinant PfPK6, Kinase-Glo ATP depletion luminescence.
Experiment [7] addresses Protein kinase 7 (PK7), Plasmodium falciparum 3D7 (PF3D7_0213400) (UniProt Q7YTF7). Put plainly: inhibition of Plasmodium PK7 catalytic activity – biochemical, TCAMS antimalarial set, Kinase-Glo luminescence (AID 1159587). The following applies: recombinant PfPK7, Kinase-Glo ATP depletion luminescence.
Experiment [8] deals with Calcium-dependent protein kinase 4 (Plasmodium falciparum (isolate 3D7)) (UniProt Q8IBS5). Put plainly: PfCDPK4 kinase inhibitors, biochemical, TCAMS library (AID 1159588; cut-off not given, nearly all actives have IC50 up to about 0.91 µM). The following applies: recombinant PfCDPK4, Kinase-Glo ATP depletion luminescence.
Sequence of Calcium-dependent protein kinase 4 (Plasmodium falciparum (isolate 3D7)) (Q8IBS5 whole entry, looked up): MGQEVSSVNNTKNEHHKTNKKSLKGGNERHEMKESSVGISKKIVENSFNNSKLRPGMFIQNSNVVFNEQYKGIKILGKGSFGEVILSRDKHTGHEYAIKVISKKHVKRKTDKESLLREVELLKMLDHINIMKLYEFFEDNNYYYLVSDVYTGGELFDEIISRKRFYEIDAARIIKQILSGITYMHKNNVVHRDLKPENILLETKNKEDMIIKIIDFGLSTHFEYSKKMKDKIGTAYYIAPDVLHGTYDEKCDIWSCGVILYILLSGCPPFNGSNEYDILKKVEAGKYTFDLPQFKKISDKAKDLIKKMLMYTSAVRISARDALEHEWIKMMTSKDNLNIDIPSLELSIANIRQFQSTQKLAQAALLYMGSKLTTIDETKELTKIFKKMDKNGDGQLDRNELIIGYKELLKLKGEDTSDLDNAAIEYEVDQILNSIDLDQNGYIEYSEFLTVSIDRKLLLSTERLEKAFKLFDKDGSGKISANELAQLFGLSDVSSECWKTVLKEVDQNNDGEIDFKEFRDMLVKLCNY

Molecules are shown by their SMILES. Unmarked numbers belong to inactive results. For some of these results: Entries with a potency or affinity are not part of this list. Active and inactive are the calls of the source. Unless noted, no rule for the calls is given here.

Sequence of Protein kinase 7 (PK7), Plasmodium falciparum 3D7 (PF3D7_0213400) (Q7YTF7 1-343): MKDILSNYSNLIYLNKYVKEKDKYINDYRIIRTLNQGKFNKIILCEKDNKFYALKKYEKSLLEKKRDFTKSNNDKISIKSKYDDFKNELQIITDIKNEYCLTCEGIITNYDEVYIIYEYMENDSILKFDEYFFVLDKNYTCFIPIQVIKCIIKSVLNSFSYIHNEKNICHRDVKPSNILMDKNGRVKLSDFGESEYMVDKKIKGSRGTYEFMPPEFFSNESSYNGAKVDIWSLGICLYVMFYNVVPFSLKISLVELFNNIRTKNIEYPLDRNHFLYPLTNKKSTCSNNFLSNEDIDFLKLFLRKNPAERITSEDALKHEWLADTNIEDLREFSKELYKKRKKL
Sequence of Plasmodium falciparum protein kinase 6 (PK6, PF3D7_1337100) (Q8IDW1 1-305): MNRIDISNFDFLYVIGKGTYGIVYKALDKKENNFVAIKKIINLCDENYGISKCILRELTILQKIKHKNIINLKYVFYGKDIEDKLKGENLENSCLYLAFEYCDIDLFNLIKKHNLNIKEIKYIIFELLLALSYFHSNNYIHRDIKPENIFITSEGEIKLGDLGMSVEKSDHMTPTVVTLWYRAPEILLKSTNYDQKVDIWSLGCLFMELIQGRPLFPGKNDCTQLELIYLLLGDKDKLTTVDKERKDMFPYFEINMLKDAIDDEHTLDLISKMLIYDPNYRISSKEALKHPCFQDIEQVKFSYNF
Sequence of L-lactate dehydrogenase (Plasmodium falciparum (isolate CDC / Honduras)) (Q27743 whole entry, looked up): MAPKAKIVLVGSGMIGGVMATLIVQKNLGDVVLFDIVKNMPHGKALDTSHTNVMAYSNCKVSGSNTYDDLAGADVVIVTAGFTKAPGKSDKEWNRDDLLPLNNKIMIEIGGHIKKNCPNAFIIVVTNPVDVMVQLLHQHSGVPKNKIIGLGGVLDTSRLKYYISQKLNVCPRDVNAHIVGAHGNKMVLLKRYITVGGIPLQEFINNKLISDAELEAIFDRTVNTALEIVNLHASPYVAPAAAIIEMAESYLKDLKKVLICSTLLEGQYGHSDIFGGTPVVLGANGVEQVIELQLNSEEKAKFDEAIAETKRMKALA

Take `O=c1cc(NCCC(CNCCc2ccccc2)NCc2cc(Br)cc(Br)c2)[nH]c2ccccc12` (stereo not given): the growth inhibition is 47% in experiment [1] and 98% (active) in experiment [4]. The inhibition in experiment [2] is 3%; in experiment [3], -6%. Also, the outcome in experiment [5], in experiment [6], in experiment [7] and in experiment [8] was inactive.
Turning to `COc1cc(SC)c(Br)cc1-c1nc2ccncc2[nH]1`, the growth inhibition in experiment [1] is 9%; in experiment [4] it was 91% (active). In addition, the inhibition in experiment [2] is 5%; in experiment [3] it was -1%. In addition, the result in experiment [5], in experiment [6], in experiment [7] and in experiment [8] was inactive.
`Cc1cccc2[nH]c(=O)c([N+](=O)[O-])c(O)c12`: the growth inhibition in experiment [1] was -2%; in experiment [4], 95% (active). For the same compound, the inhibition in experiment [2] and in experiment [3] was -2% throughout. Further, the outcome in experiment [5], in experiment [6], in experiment [7] and in experiment [8] was inactive.
As to `Cc1ccc(NC(=O)c2ccc3ncccc3c2)cc1OC1CCN(Cc2ccc(F)cc2)CC1`, the growth inhibition in experiment [1] is 22%; in experiment [4], 91% (active). The inhibition in experiment [2] was 6%; in experiment [3], 1%. Moreover, the result in experiment [5], in experiment [6], in experiment [7] and in experiment [8] was inactive.
As to `C(=NNc1cc(-c2ccccc2)nc2ccccc12)c1cccnc1`, the growth inhibition was 13% in experiment [1] and 87% (active) in experiment [4]. The inhibition in experiment [2] was 23%; in experiment [3], -1%. The result in experiment [5], in experiment [6], in experiment [7] and in experiment [8] was inactive.
For `CS(=O)(=O)c1cccc(-c2cnc(N)c3cc(-c4ccc5c(c4)OCO5)ccc23)c1`, the results for the growth inhibition in experiment [1] and in experiment [4] were 23% and 91% (active), respectively. Moreover, the results for the inhibition in experiment [2] and in experiment [3] were 37% and 1%, respectively. Besides, the result in experiment [5], in experiment [6], in experiment [7] and in experiment [8] was inactive.
Regarding `COc1ccc(-c2cccc(NC(=O)c3ccc(C#N)cc3)c2)cc1CN(C)CCN(C)C`, the figures for the growth inhibition in experiment [1] and in experiment [4] were 18% and 90% (active), respectively. Moreover, the inhibition in experiment [2] was 14%; in experiment [3] it was 3%. The result in experiment [5], in experiment [6], in experiment [7] and in experiment [8] was inactive.
For `CC1CCN(CC[C@H]2CCCN2S(=O)(=O)c2cccc(NC(=O)c3ccc(-c4ccc(Cl)cc4)o3)c2)CC1`, the growth inhibition in experiment [1] was 65% (active); in experiment [4] it was 101% (active). For the same compound, the inhibition in experiment [2] was 45%; in experiment [3], 3%. The result in experiment [5], in experiment [6], in experiment [7] and in experiment [8] was inactive.
Take `CNCc1ccc(-c2ccc3ccnc(N)c3c2)cc1`: the results for the growth inhibition in experiment [1] and in experiment [4] were 98% (active) and 94% (active), respectively. In addition, the inhibition in experiment [2] was 46%; in experiment [3], 5%. The outcome in experiment [5], in experiment [6], in experiment [7] and in experiment [8] was inactive.
As to `COc1cccc(Nc2nccc(NCC(O)c3ccc(C(F)(F)F)cc3)n2)c1` (stereo not given), the growth inhibition in experiment [1] is 28%; in experiment [4] it was 99% (active). Further, the inhibition in experiment [2] is 14%; in experiment [3], -4%. The outcome in experiment [5], in experiment [6], in experiment [7] and in experiment [8] was inactive.
With `O=C(Nc1ccccc1C(F)(F)F)Nc1nn(Cc2c(F)cccc2Cl)cc1Br`, the growth inhibition in experiment [1] is 86% (active); in experiment [4], 100% (active). Further, the inhibition in experiment [2] was -15%; in experiment [3] it was -8%. Also, the result in experiment [5], in experiment [6], in experiment [7] and in experiment [8] was inactive.
Regarding `CNc1nc(NN=Cc2cc([N+](=O)[O-])c(Cl)cc2Cl)nc(Nc2cccc(C(F)(F)F)c2)n1`, the growth inhibition in experiment [1] was 97% (active); in experiment [4] it was 100% (active). Also, the inhibition in experiment [2] was 13%; in experiment [3], 9%. Also, the outcome in experiment [5], in experiment [6], in experiment [7] and in experiment [8] was inactive.
Regarding `CCCCCCCCCCNCC(O)c1ccc(O)c(C(=O)OC)c1` (stereo not given), the growth inhibition in experiment [1] and in experiment [4] was 97% (active) in each case. The inhibition was 3% in experiment [2] and -7% in experiment [3]. Moreover, the outcome in experiment [5], in experiment [6], in experiment [7] and in experiment [8] was inactive.
`Cc1ccc(CN2CCC(Oc3cccc(NC(=O)c4ccc(C(F)(F)F)cc4)c3)CC2)cc1`: the results for the growth inhibition in experiment [1] and in experiment [4] were 15% and 92% (active), respectively. In addition, the inhibition is 37% in experiment [2] and -1% in experiment [3]. The result in experiment [5], in experiment [6], in experiment [7] and in experiment [8] was inactive.
Regarding `Fc1ccc([C@H]2N=C(SCCSC3=N[C@H](c4ccc(F)cc4)[C@H](c4ccc(F)cc4)N3)N[C@H]2c2ccc(F)cc2)cc1`, the results for the growth inhibition in experiment [1] and in experiment [4] were 69% (active) and 99% (active), respectively. The inhibition in experiment [2] is 18%; in experiment [3] it was -5%. In addition, the result in experiment [5], in experiment [6], in experiment [7] and in experiment [8] was inactive.
Take `O=C(NCCCc1ccccc1)c1csc(C2CCCN(C(=O)c3ccc(O)c(-c4cccc5ccccc45)c3)C2)n1` (stereo not given): the growth inhibition is 98% (active) in experiment [1] and 97% (active) in experiment [4]. For the same compound, the inhibition was 3% in experiment [2] and -1% in experiment [3]. The outcome in experiment [5], in experiment [6], in experiment [7] and in experiment [8] was inactive.
For `CC(C)N(CCOc1ccc2c(c1)N(C(=O)Nc1ccc(Cl)c(Cl)c1)CC2)C(C)C`, the values for the growth inhibition in experiment [1] and in experiment [4] were 39% and 101% (active), respectively. Also, the inhibition in experiment [2] is 15%; in experiment [3], 3%. The outcome in experiment [5], in experiment [6], in experiment [7] and in experiment [8] was inactive.
For `CN1CCN(Cc2nc(-c3ccc4c(Nc5ccc(Oc6ccccc6)cc5)ccnc4c3)cs2)CC1`, the growth inhibition in experiment [1] was 99% (active); in experiment [4], 100% (active). Besides, the inhibition was 15% in experiment [2] and 0% in experiment [3]. The outcome in experiment [5], in experiment [6], in experiment [7] and in experiment [8] was inactive.
Turning to `Cc1cccc2[nH]c(-c3ccc(-c4cccc(CNCC5CCCO5)c4)s3)nc12` (stereo not given), the values for the growth inhibition in experiment [1] and in experiment [4] were 11% and 93% (active), respectively. For the same compound, the inhibition in experiment [2] is 26%; in experiment [3] it was -8%. For the same compound, the outcome in experiment [5], in experiment [6], in experiment [7] and in experiment [8] was inactive.
For the compound `CC1CC(NCCCNc2cc(=O)c3ccccc3[nH]2)c2cc(Cl)c(Cl)c(Cl)c21` (stereo not given), the growth inhibition in experiment [1] was 69% (active); in experiment [4], 100% (active). Moreover, the inhibition is 0% in experiment [2] and 3% in experiment [3]. Besides, the outcome in experiment [5], in experiment [6], in experiment [7] and in experiment [8] was inactive.

(Values after PubChem BioAssay.)
